Our source for the outcome and AC50 values is PubChem BioAssay (EPA / NIEHS).

For test [1], the target named is Paired box protein Pax-6 (Homo sapiens) (UniProt P26367). The test can be described thus: ATG_Pax6_CIS: Attagene CIS-FACTORIAL HepG2 Assay for human Paired Box 6 (PAX6) (AID 2282956). To be noted: HepG2 CIS-FACTORIAL PAX6 reporter transcription, RNA readout; actives raise or lower the signal. Summed up:
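DMSO-referenced bidirectional fits of reporter mRNA fluorescence; HepG2 with transient cis-promoter MRTUs, 24 h post-dose, RT-PCR plus capillary electrophoresis detection.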

Test [2] in a line: ATG_PXRE_CIS: Attagene CIS-FACTORIAL HepG2 Assay for human Pregnane X Receptor Element (PXRE) (AID 2282957). To be noted: HepG2 Attagene CIS-FACTORIAL PXRE reporter, mRNA; actives raise or lower the signal. Summed up:
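Using HepG2 transfected with multiple reporter transcription units, endogenous factor-driven transcription was scored as reporter mRNA after 24 h exposure.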

Test [3] is described as follows: ATG_PPRE_CIS: Attagene CIS-FACTORIAL HepG2 Assay for human Peroxisome Proliferator-activated Response Element (PPRE) (AID 2282958). To be noted: HepG2 PPRE cis-element reporter, Attagene transcription factor profiling; actives raise or lower the signal. Summed up:
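DMSO served as negative control and baseline for bidirectional curve fitting. Signal came from PPRE-regulated reporter mRNA in HepG2 cells, measured 24 h post-dosing by RT-PCR, 6-FAM primer extension and capillary electrophoresis.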

A short description of test [4]: ATG_RORE_CIS: Attagene CIS-FACTORIAL HepG2 Assay for human RAR-related Orphan Receptor Element (RORE) (AID 2282959). To be noted: HepG2 Attagene cis-factorial RORE reporter, mRNA; actives raise or lower the signal. The essentials: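 Transfect HepG2 with MRTUs; treat 24 h; extract RNA; RT with oligo(dT); PCR with reporter-specific primers; 6-FAM primer extension; HpaI digest 2 h at 37 C; capillary electrophoresis. Fit vs DMSO, bidirectional.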

Test [5] is described as follows: ATG_Sox_CIS: Attagene CIS-FACTORIAL HepG2 Assay for human SRY-box transcription factor (SOX) (AID 2282960). To be noted: HepG2 Attagene cis-factorial SOX reporter, mRNA; actives raise or lower the signal. Summed up:
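Fluorescence-labelled cDNA fragments from reporter transcripts, sized by CE, give the signal. Cells: HepG2, transiently transfected with cis-regulated reporter units. Exposure 24 h; DMSO negative control; bidirectional curve fitting.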

Test [6] has as its target Transcription factor Sp1 (Homo sapiens) (UniProt P08047). The test can be described thus: ATG_Sp1_CIS: Attagene CIS-FACTORIAL HepG2 Assay for human Specificity Protein 1 (Sp1) (AID 2282961). To be noted: HepG2 Sp1 cis-reporter transcription, actives raise or lower the signal. The essentials: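 Chemicals are dosed onto HepG2 cells transfected with multiple cis-promoter reporter constructs, and after 24 h reporter RNA is reverse-transcribed, PCR-amplified and resolved by capillary electrophoresis for fluorescence quantitation; activity is scored up or down against DMSO.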

A short description of test [7]: ATG_SREBP_CIS: Attagene CIS-FACTORIAL HepG2 Assay for human Sterol Regulatory Element Binding (SREBP) (AID 2282962). To be noted: HepG2 Attagene cis-factorial SREBP reporter, mRNA; actives raise or lower the signal. The essentials: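 In this cis-format assay, HepG2 liver cells express reporters controlled by promoter elements responsive to native transcription factors. Exposure lasts 24 h; reporter mRNA fluorescence from capillary electrophoresis gives the signal, fitted bidirectionally against DMSO.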

For test [8], the target named is Signal transducer and activator of transcription 3 (Homo sapiens) (UniProt P40763). In words: ATG_STAT3_CIS: Attagene CIS-FACTORIAL HepG2 Assay for human Signal Transducer and Activator of Transcription 3 (STAT3) (AID 2282963). To be noted: HepG2, Attagene cis-factorial STAT3 reporter transcription; actives raise or lower the signal. The essentials: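 Readout is reporter transcript quantified by RT-PCR and capillary electrophoresis, with 6-FAM primer extension and HpaI digestion. Total RNA is taken 24 h after dosing transiently transfected HepG2 carrying cis-regulated reporter units. Bidirectional fit against DMSO.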

Test [9] can be described thus: ATG_TA_CIS: Attagene CIS-FACTORIAL HepG2 Assay for human TA Basal Promoter (AID 2282964). To be noted: HepG2 Attagene CIS-factorial TA basal promoter reporter; actives raise or lower the signal. Summed up: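 Read-out: fluorescent reporter-transcript fragments resolved by capillary electrophoresis after RT-PCR and HpaI digestion. Source: HepG2 cells carrying transiently transfected multi-reporter cis constructs, treated 24 h. Endpoint fitted bidirectionally relative to DMSO.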

The nature of test [10]: ATG_TCF_b_cat_CIS: Attagene CIS-FACTORIAL HepG2 Assay for human T-Cell-Factor with beta-catenin (TCF/b-cat) (AID 2282965). To be noted: HepG2 TCF/beta-catenin cis-reporter transcription, actives raise or lower the signal. Summed up:
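Measured: reporter mRNA in HepG2 transiently transfected with cis-promoter reporter units, 24 h after chemical addition. Fitting was bidirectional, DMSO as negative control.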

Several values for one entry are separate records, joined by “and”; a condition that tells them apart may be missing. Identical values can stand only once. Some compounds were tested as several samples or in several runs, with calls that do not always agree. Activity calls are given as the source filed them. The calls were made as follows: active = hit-call score of the fitted dose curve at least 0.9, where 1 is the maximum; inactive = score below 0.9.

By AC50 is commonly meant the concentration at which the activity in the assay is half-maximal.

Chain of Paired box protein Pax-6 (Homo sapiens) (P26367 whole entry, looked up): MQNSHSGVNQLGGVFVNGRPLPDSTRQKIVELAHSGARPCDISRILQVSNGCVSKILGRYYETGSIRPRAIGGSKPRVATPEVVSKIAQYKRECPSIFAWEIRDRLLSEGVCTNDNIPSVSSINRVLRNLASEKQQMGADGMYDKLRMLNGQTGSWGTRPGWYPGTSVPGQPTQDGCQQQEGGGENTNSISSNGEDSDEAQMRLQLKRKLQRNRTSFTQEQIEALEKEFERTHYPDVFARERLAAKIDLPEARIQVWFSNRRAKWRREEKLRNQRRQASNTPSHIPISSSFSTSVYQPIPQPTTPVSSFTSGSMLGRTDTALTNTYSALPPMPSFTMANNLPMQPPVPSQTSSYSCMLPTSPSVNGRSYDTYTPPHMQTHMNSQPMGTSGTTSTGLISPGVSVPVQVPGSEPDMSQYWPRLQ
Chain of Signal transducer and activator of transcription 3 (Homo sapiens) (P40763 whole entry, looked up): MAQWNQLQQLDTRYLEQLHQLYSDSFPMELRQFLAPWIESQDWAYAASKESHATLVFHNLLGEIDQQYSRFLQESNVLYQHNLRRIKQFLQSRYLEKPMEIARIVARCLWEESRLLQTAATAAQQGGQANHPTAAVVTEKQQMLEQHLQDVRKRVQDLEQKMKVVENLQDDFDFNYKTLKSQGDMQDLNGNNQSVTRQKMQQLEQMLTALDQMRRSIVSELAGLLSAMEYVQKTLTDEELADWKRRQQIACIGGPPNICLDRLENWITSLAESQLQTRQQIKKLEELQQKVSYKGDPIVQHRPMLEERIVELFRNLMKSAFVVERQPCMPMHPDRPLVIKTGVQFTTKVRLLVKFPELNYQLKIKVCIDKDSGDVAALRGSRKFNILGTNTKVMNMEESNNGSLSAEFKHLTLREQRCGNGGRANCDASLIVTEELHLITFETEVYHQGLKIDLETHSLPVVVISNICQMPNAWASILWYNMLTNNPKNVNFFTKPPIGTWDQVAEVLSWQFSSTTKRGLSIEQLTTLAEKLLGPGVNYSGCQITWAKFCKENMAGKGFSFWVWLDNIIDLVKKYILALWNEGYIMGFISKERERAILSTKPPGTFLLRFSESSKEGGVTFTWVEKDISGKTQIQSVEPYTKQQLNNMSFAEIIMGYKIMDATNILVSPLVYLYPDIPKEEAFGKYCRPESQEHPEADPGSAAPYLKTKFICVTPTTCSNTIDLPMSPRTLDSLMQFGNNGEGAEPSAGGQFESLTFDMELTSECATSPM
Chain of Transcription factor Sp1 (Homo sapiens) (P08047 whole entry, looked up): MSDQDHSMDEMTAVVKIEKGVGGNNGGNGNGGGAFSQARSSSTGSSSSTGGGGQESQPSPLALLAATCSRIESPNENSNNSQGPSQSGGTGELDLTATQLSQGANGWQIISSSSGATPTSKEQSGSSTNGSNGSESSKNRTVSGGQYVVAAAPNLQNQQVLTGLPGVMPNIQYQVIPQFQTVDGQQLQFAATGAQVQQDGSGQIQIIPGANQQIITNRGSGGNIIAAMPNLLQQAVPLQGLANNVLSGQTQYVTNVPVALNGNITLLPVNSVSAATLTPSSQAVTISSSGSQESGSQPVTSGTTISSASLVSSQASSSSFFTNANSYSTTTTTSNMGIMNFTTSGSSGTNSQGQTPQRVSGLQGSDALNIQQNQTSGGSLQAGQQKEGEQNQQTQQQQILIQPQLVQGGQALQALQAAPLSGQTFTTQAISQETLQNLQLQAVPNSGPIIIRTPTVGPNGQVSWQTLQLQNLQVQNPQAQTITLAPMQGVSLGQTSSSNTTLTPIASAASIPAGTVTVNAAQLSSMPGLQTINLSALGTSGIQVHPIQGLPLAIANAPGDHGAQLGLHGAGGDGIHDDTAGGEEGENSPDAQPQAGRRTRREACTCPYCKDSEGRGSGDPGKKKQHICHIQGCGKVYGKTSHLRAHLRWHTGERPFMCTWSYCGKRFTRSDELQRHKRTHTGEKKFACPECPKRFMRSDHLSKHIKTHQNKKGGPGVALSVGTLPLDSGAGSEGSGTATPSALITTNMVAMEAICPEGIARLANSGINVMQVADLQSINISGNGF

On to `ClC1=C(Cl)[C@]2(Cl)[C@@H]3[C@@H](Cl)[C@@H](Cl)C[C@@H]3[C@@]1(Cl)C2(Cl)Cl`, for which the compound was classed as inactive in test [1], in test [2], in [3], in [4], in [5] and in test [6]. For the same compound, the call in test [7], in test [8], in test [9] and in test [10] was inactive.

As to `COc1cc(-c2ccc(N)c(OC)c2)ccc1N`, the AC50 in [1] is 19.9 µM (active); in test [2] it was 25.2 µM (active); in test [3], 43.9 µM (active) and 11.8 µM (active); in test [4] it was 15.7 µM (active) and 33.6 µM (active); in test [6], 19.8 µM (active); in test [7] it was 7.03 µM (active) and 39.9 µM (active). The call in test [1], in test [2], in [5], in test [6], in test [8] and in [9] was inactive. The call in test [10] was inactive.

Consider `CCC[CH2][Sn]([Cl])([Cl])[Cl]`, for which the call in test [1], in [2], in [3], in test [4], in test [5] and in test [6] was inactive. In addition, the result in test [7], in test [8], in test [9] and in [10] was inactive.

For `O=[N+]([O-])c1ccc2c3c(cccc13)CC2`, the result in test [1], in test [3], in test [4], in [5], in test [6] and in test [7] was inactive. Also, the result in [8], in test [9] and in test [10] was inactive. The AC50 in [2] was 4.23 µM (active).

Take `CC(C#N)CCC#N` (configuration not stated): the compound was called inactive in test [1], in [2], in test [3], in [4], in test [5] and in [6]. The compound was called inactive in [7], in [8], in test [9] and in test [10].

For `CC(C)(c1ccccc1)c1ccc(O)c(C(C)(C)c2ccccc2)c1`, the half-maximal activity concentration (AC50) in [1] was 12.7 µM (active); in test [2], 0.156 µM (active); in test [3], 3.04 µM (active); in test [6], 7.78 µM (active); in [7] it was 4.24 µM (active). Besides, the outcome in test [4], in test [5], in test [8], in [9] and in test [10] was inactive.

For the compound `Clc1nc(Cl)nc(Cl)n1`, the compound was called inactive in test [1], in [3], in test [4], in test [5], in [6] and in test [7]. For the same compound, the result in [8], in test [9] and in test [10] was inactive. Also, the AC50 in test [2] was 34.9 µM (active).

On to `NNC(=S)NN`, for which the outcome in test [1], in test [2], in test [3], in test [4], in test [5] and in test [6] was inactive. Further, the compound was called inactive in [7], in test [8], in [9] and in test [10].

For `C1CCC(NC2CCCCC2)CC1`, the call in test [1], in test [3], in [4], in [5], in [6] and in test [7] was inactive. In addition, the compound was classed as inactive in [8], in [9] and in test [10]. In test [2], the concentration at half-maximal activity (AC50) was 16.7 µM (active).

`CC(=[OH+])/C=C(/C)[O-].CC(=[OH+])/C=C(/C)[O-].CC(=[OH+])/C=C(/C)[O-].[Al]`: the compound was called inactive in test [1], in test [2], in [3], in test [4], in test [5] and in test [6]. Also, the call in [7], in test [8], in test [9] and in test [10] was inactive.

As for `CCC(C)c1cccc(C(C)CC)c1O` (configuration not stated), the outcome in [1], in test [3], in test [4], in test [5], in test [6] and in test [7] was inactive. The call in test [8], in test [9] and in [10] was inactive. For the same compound, the AC50 in test [2] was 5.61 µM (active).

For `CC(C)(C)c1cc(O)ccc1O`, the AC50 in test [1] was 124 µM (active); in test [2], 4.27 µM (active); in test [3], 65.6 µM (active); in test [4], 54.6 µM (active); in [5], 179 µM (active); in test [9], 138 µM (active). For the same compound, in test [10], the AC50 is 119 µM (active). Moreover, the compound was called inactive in [6], in [7] and in test [8].

With `O=C/C=C/c1ccccc1`, the compound was called inactive in [1], in [3], in test [4], in [5], in test [6] and in test [7]. Besides, the compound was classed as inactive in [8], in test [9] and in test [10]. Moreover, the concentration at half-maximal activity (AC50) in test [2] was 9.96 µM (active).

Turning to `c1ccc(N=NNc2ccccc2)cc1`, the AC50 is 125 µM (active) in test [1]; 25.8 µM (active) in test [2]; 21.7 µM (active) in [3]; 145 µM (active) in test [5]; 153 µM (active) in [6]; 136 µM (active) in test [7]. In addition, the compound was called inactive in [4], in test [8], in [9] and in test [10].

With `O=C(O)C(Cl)(Cl)Cl`, the compound was called inactive in test [1], in [2], in test [3], in [4], in test [5] and in test [6]. Moreover, the outcome in test [7], in test [8], in test [9] and in [10] was inactive. Besides, the AC50 in test [2] was 71.7 µM (active).

Consider `O=S(=O)(c1ccc(Cl)cc1)c1ccc(Cl)cc1`, for which the compound was classed as inactive in test [1], in [3], in test [4], in [5], in test [6] and in test [7]. In addition, the outcome in [8], in [9] and in [10] was inactive. Also, the AC50 in test [2] is 4.46 µM (active).

With `O=C(Nc1ccc2[nH]ccc2c1)c1cc2cc(F)ccc2n1Cc1cccc(F)c1`, the AC50 is 13.9 µM (active) in test [1]; 2.75 µM (active) in test [2]; 16.8 µM (active) in [5]; 14.7 µM (active) in test [6]; 14 µM (active) in [9]; 15.8 µM (active) in test [10]. Also, the outcome in [3], in test [4], in [7] and in [8] was inactive.

`ClCCBr`: the outcome in test [1], in [2], in [3], in test [4], in [5] and in test [6] was inactive. Also, the outcome in [7], in test [8], in test [9] and in test [10] was inactive.

Take `COc1ccccc1OC`: the result in [1], in test [2], in test [3], in test [4], in test [5] and in [6] was inactive. Further, the outcome in test [7], in test [8], in test [9] and in test [10] was inactive.

`CC(=O)OC(c1ccccc1)C(Cl)(Cl)Cl` (configuration not stated): the compound was classed as inactive in test [1], in test [3], in test [4], in [5], in test [6] and in test [7]. Further, the compound was classed as inactive in test [8], in test [9] and in test [10]. Besides, the half-maximal activity concentration (AC50) in [2] was 48.6 µM (active).

Take `O=C(O)C(F)(F)C(F)(F)C(F)(F)C(F)(F)C(F)(F)C(F)(F)C(F)(F)C(F)(F)C(F)(F)C(F)(F)F`: the AC50 in test [1] is 30.8 µM (active); in [2], 62 µM (active); in test [4], 24.2 µM (active); in test [5] it was 58.4 µM (active); in test [10], 31.9 µM (active) and 13.1 µM (active). Besides, the compound was called inactive in [1], in test [2], in test [4], in test [5], in [6] and in test [7]. Moreover, the compound was classed as inactive in test [8] and in test [9].

For the compound `CCOP(=S)(OCC)Oc1ccc(S(C)=O)cc1` (configuration not stated), the compound was classed as inactive in test [1], in [3], in test [4], in [5], in [6] and in test [7]. Further, the result in [8], in [9] and in test [10] was inactive. Further, in test [2], the AC50 is 15.9 µM (active).
